# Sampled rows, rich in hits. Any-hit rate of the full collection: about 1.5%.
# Myeloid diff 2 – myeloid differentiation induction | ER-HoxA9 myeloid progenitors, lysozyme-GFP differentiation, flow cytometry | calls only at 10 µM | 360,000 compounds, 1% hits | AID 624256;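 active means normalized GFP-positive differentiation at or above the plate's own cutoff, the solvent-only control mean plus 3 SD; inconclusive means no clear call, values can overlap the other calls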;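 further: cells exposed to compound for four days before flow analysis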
# NOD2-RIPK2 inh – NOD2-RIPK2 protein interaction inhibition. 360,000 compounds, 0.38% hits. CHO BLA complementation NOD2-RIPK2, CCF4 ratio. AID 624267. O43353. inhibition, % at 4.98 µM; in the data active means inhibition above about 21%;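 further: 0% = vehicle only and 100% = reference blocker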
# TLR4 MyD88 comp – TLR4-MyD88 interaction inhibition in cells; inhibition, % at 8.4 µM; 200,000 compounds, 0.18% hits; AID 861; O00206+Q99836; HeLa CL3-4 TLR4/MyD88 BLA complementation, FRET ratio; in the data active means inhibition above about 25%;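 further: 0% = vehicle and 100% = reference inhibitor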
# TLR9-MyD88 inh – inhibitors of human TLR9-MyD88 binding; Q9NR96+Q99836; CHO BLA complementation TLR9-MyD88, CCF4 FRET ratio; inhibition, % at 4.98 µM; 340,000 compounds, 0.21% hits;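 active means inhibition above the mean over all tested compounds plus 3 SD, cut at about 21% in these data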;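 further: 0% = DMSO only wells and 100% = clavulanate BLA inhibitor control wells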
# Starred values were filed as active, the others as inactive; i = inactive; ? = inconclusive; · = not tested or not shown; + = active, no number; ! = not confirmed by another sample.
SMILES,Myeloid diff 2,NOD2-RIPK2 inh,TLR4 MyD88 comp,TLR9-MyD88 inh
COc1ccc(N)cc1-n1c(C)ccc1C,+,-18.3,2.4,0.2
CC1C(=O)NN=C1C(=O)N/N=C\C(Br)=C\c1ccccc1 (stereo not given),+,7.6,-14.9,12.8
O=C(c1ccccc1)N1CCN(C(=O)N2CCOCC2)CC1,i,-2.7,4.8,-12.2
Cc1cccc(N2CCN(C(=O)COc3noc4nc(C)cc(C)c34)CC2C)c1 (stereo not given),i,-9.0,·,2.6
CC1=C/C(=C\C=C(C#N)C#N)N(C)c2ccccc21,+,-4.2,·,5.4
CC1(C)OC(=O)C(=CNc2ccc(F)cc2)C(=O)O1,i,5.5,1.6,-5.8
COc1ccccc1S(=O)(=O)N(C)C[C@@H]1OCc2cnnn2CCCC(=O)N([C@H](C)CO)C[C@H]1C,i,-12.0,·,1.8
O=C(c1cccc([N+](=O)[O-])c1)N1CCN(c2cccc(Cl)c2)CC1,+,0.8,-2.2,9.7
O=C(Cc1nc2ccccc2[nH]c1=O)c1ccccc1,+,-10.2,8.0,-1.1
CN(C)c1ccc(CC(=O)N2CCCCC2c2cc(C(=O)Nc3ccccc3)no2)cc1 (stereo not given),i,7.1,·,·
O=C(N/N=C/C(Br)=C/c1ccccc1)c1cc(-c2ccco2)[nH]n1,+,6.9,8.6,11.3
O=C(NC1CCCCC1)C1c2ccccc2OCC(=O)N1CCc1c[nH]c2ccccc12 (stereo not given),i,3.9,·,·
O=C(O)c1cc(-c2ccc3ccccc3c2)nc2ccc(F)cc12,+,0.2,·,-18.0
O=C(Nc1ccc(S(=O)(=O)Nc2nccs2)cc1)c1cccc(N2C(=O)c3ccccc3C2=O)c1,i,7.6,17.8,-7.5
C=C1C2=C(C(=O)N1OC)[C@@H](O)[C@@](C)(O)[C@@H](CCCCC)O2,?,2.4,·,·
Cc1ccc(NC(=O)CN2CCC(Cc3ccccc3)CC2)cc1S(=O)(=O)N(C)C,+,10.9,8.5,-14.9
Cc1oc(-c2ccc(Cl)cc2)nc1CN1CCCC(C(=O)NCc2ccco2)C1 (stereo not given),+,-2.3,2.3,1.2
O=C1NC[C@H](CCCCN2C[C@H](Cc3ccc(O)cc3)N(CCc3ccccc3)C(=O)C2=O)N(CC2CCCCC2)C1=O,i,3.3,·,·
Cc1cc(C)c(OCC(=O)OCC(=O)NCc2ccco2)c(C)c1,i,0.0,·,-10.2
O=C(/C=C/c1ccc([N+](=O)[O-])s1)N1CCCC1,+,3.3,10.4,5.5
CN1C(=O)N(c2ccccc2)C(Nc2nncs2)C1(C)C (stereo not given),+,-13.8,-6.4,-23.7
COc1cccc(Nc2nc(C(N)C3CCCCC3)cs2)n1 (stereo not given),i,-6.5,·,·
Cc1ccc(C)c(OCc2ccc(C(=O)NN)o2)c1,+,1.8,·,4.2
CCCCCCN1C[C@@H](O)[C@H](n2cc(COC(=O)c3ccccc3)nn2)C[C@@H]1c1ccccc1,i,-16.8,·,7.9
Cc1nc(Nc2ccc(Cl)cc2)c2nnn(Cc3ccccc3)c2n1,i,2.1,-7.9,1.5
SMILES,Myeloid diff 2,NOD2-RIPK2 inh,TLR4 MyD88 comp,TLR9-MyD88 inh
CC1=C(C(=O)OCc2ccc3c(c2)OCO3)C(c2ccc(Cl)cc2)NC(=O)N1 (stereo not given),?,-5.0,-0.7,-4.0
CCCN1CCN(C(=S)Nc2ccc([N+](=O)[O-])cc2)CC1,+,-2.0,-7.2,-5.6
O=C(CCn1c(=O)oc2cc(Cl)ccc21)Nc1ccc(N2CCOCC2)cc1,+,-8.3,·,-16.9
CCN(CC)C(=O)CSc1ncnc2sccc12,i,-7.0,0.1,-11.8
C/C(=N/NC(=O)c1ccncc1)c1cc2ccc(O)cc2oc1=O,i,-76.1,-38.3,-88.0
Cc1ccc(S(=O)(=O)Nc2ccc3c4c(cccc24)CC3)c(C)c1,+,5.0,-42.1,6.5
CCn1c(SCC(=O)c2c[nH]c3ccccc23)nnc1-c1cccs1,+,0.7,1.5,-2.5
CC(C)[C@H](NC(=O)C1(c2ccccc2)CCN(C(=O)OC(C)(C)C)CC1)C(=O)O,+,-5.9,-4.6,-1.1
CC1CC(C)CN(CCCNS(=O)(=O)c2ccc3c(c2)oc(=O)n3C)C1 (stereo not given),+,1.6,·,-7.8
Cc1ccc(S(=O)(=O)N2[C@H](CC(=O)Oc3ccccc3)OC[C@@H]2C(C)C)cc1,i,-7.7,·,·
COc1cccc(C(NC(C)=O)c2nc(-c3ccccc3)cs2)c1 (stereo not given),i,-7.7,·,·
O=C(NCc1ccco1)C1CCN(C(=O)c2ccc(Cl)cc2Cl)CC1,+,-11.5,·,0.5
Cc1cccc(NC(=S)N(CCN(C)C)C(C)c2ccccn2)c1 (stereo not given),+,-9.9,-1.5,0.4
CCN1C(=O)N[C@@H](CCc2ccccc2)[C@@H](C(=O)OC)[C@H]1C,+,3.1,·,5.5
CSc1ccccc1C(=O)NC1CCCCC1,i,-0.4,-1.0,5.8
Cc1cc(/C=N/n2cnnc2)c(C)n1-c1ccc(OCc2ccc(F)cc2)cc1,+,-8.3,2.2,1.6
C=CCc1cccc2ccc(=O)oc12,+,-0.1,-12.8,-11.8
O=C(C[C@H]1CC[C@H]2[C@@H](COC[C@@H](O)CN2S(=O)(=O)c2ccccc2)O1)N[C@@H]1CCN(Cc2ccccc2)C1,i,4.0,·,·
Cc1nnc(-c2cccc(Br)c2)c2cn(-c3ccc(Br)cc3)nc12,i,3.3,-3.4,5.7
CN(C)CC1CCC/C(=C\c2ccc(OC(=O)c3ccc(Cl)cc3)cc2)C1=O (stereo not given),·,3.9,·,-7.0
CCCOc1cccc(C2C(C(=O)c3ccco3)=C(O)C(=O)N2c2nnc(C)s2)c1 (stereo not given),·,-8.0,·,11.2
CCOC(=O)/C(C#N)=C\c1ccc(N2CCN(C/C=C/c3ccccc3)CC2)cc1,+,8.4,9.6,4.2
CCN(CC)CCn1c(=O)n(-c2ccc(Cl)cc2)c(=O)c2c3c(sc21)CN(C)CC3,+,-3.0,·,-6.1
COc1ccc(-n2c(O)c(/C=N/NS(=O)(=O)c3cc(C)ccc3C)c3ccccc3c2=O)cc1OC,+,4.7,11.9,17.0
CN(CCOc1ccccc1)CC(=O)Nc1cc([N+](=O)[O-])ccc1Cl,i,-4.7,-11.0,1.8
COc1ccc(Cn2nnnc2CN2CCC(O)(c3ccccc3F)CC2)cc1,i,-1.0,2.7,13.2
CC(C)Oc1ccc(S(=O)(=O)N2CCOCC2)cc1NC(=O)CSC(=S)N1CCCC1,+,-6.8,·,4.9
Cc1cc(-c2cccs2)c2c(N)c(C(=O)c3ccc4c(c3)OCO4)sc2n1,+,-1.7,9.2,18.3

# Screens deposited in PubChem BioAssay by several laboratories.
